Test results from PubChem BioAssay AID1159580 (chemical genetic matrix, 2015).
Where “and” joins values, the source holds several entries; their conditions need not be identical. Equal entries are not always repeated. About 2,000 (36%) of roughly 5,500 compounds were called active. About 18% were inconclusive and are not listed. No stated cut-off is given here; in the data, active means normalized growth mostly below about 0.91 (no sharp cut-off); inconclusive means no clear call, values can overlap the other calls; inactive means mostly above about 0.92. This is one part of the list.

Test: chemical genetic growth profiling, strain panel (AID 1159580);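 further: tested at 20 µM; growth read once vehicle control cultures reached saturation at 30 °C; 1 = growth at the plate median or of vehicle wells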
Conditions: S. cerevisiae deletion strains, growth OD

Measured: normalized growth

N#Cc1ccc2c(c1)N(CCCN1CCC(O)CC1)c1ccccc1S2
inactive: locus YAL013W, strain DEP1, stronger effect = lower value 1 | locus YAL021C, strain ccr4, stronger effect = lower value 1.01 | locus YAL026C, strain drs2, stronger effect = lower value 0.99 | locus YAL030W, strain snc1, stronger effect = lower value 0.999 | locus YBL061C, strain skt5, stronger effect = lower value 0.984 | locus YBR009C, strain hhf1, stronger effect = lower value 0.953 | locus YBR021W, strain FUR4, stronger effect = lower value 1 | locus YBR023C, strain chs3, stronger effect = lower value 0.982 | locus YBR171W, strain sec66, stronger effect = lower value 1 | locus YBR229C, strain ROT2, stronger effect = lower value 1.02 | locus YBR231C, strain swc5, stronger effect = lower value 0.994 | locus YBR279W, strain paf1, stronger effect = lower value 0.987 | locus YCL011C, strain gbp2, stronger effect = lower value 0.989 | locus YCL016C, strain dcc1, stronger effect = lower value 0.987 | locus YCL029C, strain bik1, stronger effect = lower value 1.03 | locus YCL061C, strain MRC1, stronger effect = lower value 0.992 | locus YCL069W, strain vba3, stronger effect = lower value 0.993 | locus YCR088W, strain abp1, stronger effect = lower value 0.996 | locus YDL005C, strain med2, stronger effect = lower value 0.991 | locus YDL035C, strain GPR1, stronger effect = lower value 1.01 | locus YDL040C, strain nat1, stronger effect = lower value 0.975 | locus YDL074C, strain BRE1, stronger effect = lower value 1 | locus YDL101C, strain DUN1, stronger effect = lower value 1 | locus YDL134C, strain PPH21, stronger effect = lower value 1.01 | locus YDL185W, strain tfp1, stronger effect = lower value 1.03 | locus YDL192W, strain arf1, stronger effect = lower value 1.03 | locus YDR001C, strain nth1, stronger effect = lower value 0.992 | locus YDR069C, strain doa4, stronger effect = lower value 0.995 | locus YDR101C, strain arx1, stronger effect = lower value 1.01 | locus YDR137W, strain rgp1, stronger effect = lower value 1.02 | locus YDR150W, strain NUM1, stronger effect = lower value 0.999 | locus YDR159W, strain sac3, stronger effect = lower value 0.979 | locus YDR162C, strain NBP2, stronger effect = lower value 1.02 | locus YDR195W, strain ref2 1 | locus YDR297W, strain sur2, stronger effect = lower value 0.99 | locus YDR318W, strain mcm21, stronger effect = lower value 1.02 | locus YDR334W, strain swr1, stronger effect = lower value 0.996 | locus YDR335W, strain msn5, stronger effect = lower value 0.996 | locus YDR388W, stronger effect = lower value 1.03 | locus YDR502C, strain sam2, stronger effect = lower value 1.01 | locus YEL003W, strain gim4, stronger effect = lower value 1 | locus YEL037C, strain rad23, stronger effect = lower value 0.996 | locus YEL061C, strain CIN8 (second series), stronger effect = lower value 0.994 | locus YEL061C, strain CIN8, stronger effect = lower value 1 | locus YER015W, strain faa2, stronger effect = lower value 1 | locus YER016W, strain bim1, stronger effect = lower value 0.996 | locus YER110C, stronger effect = lower value 1.02 | locus YER111C, strain swi4, stronger effect = lower value 0.984 | locus YER155C, strain BEM2 (second series), stronger effect = lower value 0.912 | locus YER155C, strain BEM2, stronger effect = lower value 1 | locus YER167W, strain BCK2, stronger effect = lower value 1.01 | locus YFR010W, strain ubp6, stronger effect = lower value 0.999 | locus YGL078C, strain dbp3, stronger effect = lower value 1.01 | locus YGL086W, strain mad1, stronger effect = lower value 1.02 | locus YGL167C, strain pmr1, stronger effect = lower value 0.995 | locus YGL173C, strain kem1, stronger effect = lower value 0.991 | locus YGL227W, strain vid30, stronger effect = lower value 0.996 | locus YGL240W, strain doc1, stronger effect = lower value 0.97 | locus YGL248W, strain PDE1, stronger effect = lower value 1.01 | locus YGL253W, strain hxk2, stronger effect = lower value 0.991 | locus YGR078C, strain PAC10, stronger effect = lower value 0.998 | locus YGR135W, strain pre9, stronger effect = lower value 1.01 | locus YGR229C, strain SMI1, stronger effect = lower value 1 | locus YGR252W, strain gcn5, stronger effect = lower value 1.01 | locus YHR013C, strain ard1, stronger effect = lower value 0.897 | locus YHR027C, strain rpn1, stronger effect = lower value 0.997 | locus YHR030C, strain SLT2, stronger effect = lower value 1.01 and 1.03 | locus YHR079C, strain IRE1 (second series), stronger effect = lower value 1.02 | locus YHR079C, strain IRE1, stronger effect = lower value 1.04 | locus YHR094C, strain hxt1, stronger effect = lower value 1.02 | locus YHR129C, strain ARP1, stronger effect = lower value 1 | locus YHR142W, strain chs7, stronger effect = lower value 0.997 | locus YHR200W, strain rpn10, stronger effect = lower value 1.02 | locus YIL066C, strain RNR3, stronger effect = lower value 1.01 | locus YIL073C, strain SPO22, stronger effect = lower value 1.03 | locus YIL125W, strain kgd1, stronger effect = lower value 1.03 | locus YIR030C, strain dcg1, stronger effect = lower value 1.03 | locus YJL092W, strain hpr5, stronger effect = lower value 1 | locus YJL095W, strain BCK1 (second series), stronger effect = lower value 0.988 | locus YJL095W, strain BCK1, stronger effect = lower value 0.983 and 1.04 | locus YJL115W, strain asf1, stronger effect = lower value 0.994 | locus YJL129C, strain trk1, stronger effect = lower value 0.994 | locus YJL134W, strain LCB3, stronger effect = lower value 1 | locus YJL154C, strain vps35, stronger effect = lower value 0.987 | locus YJL164C, strain tpk1, stronger effect = lower value 0.992 | locus YJL166W, strain qcr8, stronger effect = lower value 0.997 | locus YJL168C, strain set2, stronger effect = lower value 1.02 | locus YJL187C, strain SWE1 (second series), stronger effect = lower value 1.01 | locus YJL187C, strain SWE1, stronger effect = lower value 0.998 | locus YJR043C, strain POL32, stronger effect = lower value 1.01 | locus YJR066W, strain TOR1, stronger effect = lower value 0.955
active: locus YDR392W, strain spt3, stronger effect = lower value 0.72
